Sampled rows, rich in hits. Any-hit rate of the full collection: about 11%.
HCV inhibitor: blocks hepatitis C virus | Huh7.5.1 HCVcc-Cre infection, luciferase reporter, 44 h | Potency, µM (series often up to 41.8 µM), for the others: at the top dose activity change, negative = inhibition, usual class: inhibitors | actives 3.4% (n = 340,000) | AID 651820
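Luciferase read-out (15 sec integration) after a 15 min room-temperature substrate step quantifies HCVcc-Cre infection. Cells, 1,000 per well, had compound added 4 h post-plating, then virus at ~0.5 moi, and were cultured 44 h.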
Pf growth 48h: inhibits P. falciparum growth in the first generation, 48 h; Potency, µM (titrated, usually from 28.7 µM), without a hit: top-dose activity change, negative = inhibition, hits mostly inhibitors; P. falciparum luciferase growth in erythrocytes, 48 h; actives 5.9% (n = 310,000)
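Cell-based growth assay: transgenic P. falciparum expressing firefly luciferase, cultured in red cells within RPMI 1640 containing 0.5% w/v Albumax, 24 mM bicarbonate and gentamycin. A drop in luciferase activity indicates inhibition.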
Pf growth 96h: P. falciparum growth inhibition at 96 hour, primary screen for plastid delayed-death inhibitors. actives 6.9% (n = 320,000). Potency, µM (top dose mostly 28.7 µM), for inactives: at the top dose activity change, negative = inhibition, usual class: inhibitors. P. falciparum luciferase reporter growth, 96 h
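Two-generation exposure (96 h) targets delayed-death phenotype. Reporter parasites carrying integrated firefly luciferase, in red cells at 2% hematocrit and 0.05% parasitemia final, kept at 37 C, 5% CO2; luminescence loss indicates inhibition.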
AMA1-RON2 inh: AMA1-RON2 (P. falciparum) interaction inhibition. Potency, µM (series often up to 58.2 µM), inactives show at the top dose activity change, negative = inhibition, usual class: inhibitors. actives 0.2% (n = 360,000). AlphaScreen AMA1-biotinylated RON2 peptide binding;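 further: 0% = vehicle wells and -100% = peptide control; nearly all actives have a fitted effect of over 45% in size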
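AMA1 (3D7) with his tag at 25 nM final met compounds first, then biotinylated RON2 peptide at 25 nM; detection used donor plus acceptor beads, 10 µg/mL apiece, read by AlphaScreen after 30 min at room temperature.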
* hit, by the source's call; ? = inconclusive; nt = not tested or not shown. The call rests on the fitted dose curve; in most records, active means well fitted curve in the direction sought with a large enough effect; inconclusive means small, poorly fitted or top-dose-only effect, or another doubt; inactive means no such curve, though single readings can be large; an effect the other way counts as inactive or inconclusive. Unless noted, on the % scale 0 is the no-effect control and ±100 the full control effect; potency means the concentration at half of the fitted maximal effect.

SMILES	HCV inhibitor	Pf growth 48h	Pf growth 96h	AMA1-RON2 inh
O=C(N/N=C/c1sc(N2CCCCC2)nc1-c1cccs1)C1CC1	?	10.4µM*	5.22µM*	13.8%
CCN1CCCC1CNC(=O)c1cc(COc2ccc(C)c(C)c2)on1 (stereo not drawn)	?	-25.3%	13.1µM*	7.7%
CCN1C(=O)C(=O)N(CC(=O)Nc2cccc(C(F)(F)F)c2)C1=O	12.5%	nt	nt	17.0%
CN(/N=C/c1ccc2c(c1)OCO2)c1nc(N2CCOCC2)nc(N2CCOCC2)n1	?	7.3%	4.7%	-6.4%
CCc1ccc(-c2nnn(CCC(=O)OC)n2)cc1	9.9%	43.4%	4.65µM*	1.6%
CC1(C)C(c2cccs2)=NC(c2ccccc2)N1O (stereo not drawn)	-1.8%	39.4%	9.28µM*	-3.2%
COc1ccccc1NC(=O)C(C)N(C)Cc1ccc(Cl)s1 (stereo not drawn)	-19.0%	8.28µM*	?	?
C#CCOCCOCCOCCNc1nc(N2CCOCC2)nc(N2CCN(C(=O)[C@H]([C@@H](C)CC)n3cc(CCCCN)nn3)CC2)n1	-18.8%	?	8.28µM*	-5.2%
CCCCNC(=O)C1(C)CCCCN1C(=O)c1cc2ccccc2s1 (stereo not drawn)	nt	nt	nt	-4.1%
CCCCC(=O)N1CCN(c2nc3ccc(Cl)cc3s2)CC1	7.94µM*	46.0%	45.0%	15.8%
Cc1ccc(S(=O)(=O)SCCCSS(=O)(=O)c2ccc(C)cc2)cc1	?	nt	nt	15.3%
CC1CCCCC1NC(=O)Cn1c(=O)oc2cc(S(=O)(=O)N3CCCC3)ccc21 (stereo not drawn)	-19.1%	-7.9%	10.4µM*	1.5%
CCOc1ccc(NC(=S)Nc2ccc(OC)cc2)cc1	4.7%	-10.6%	?	-9.2%
CSc1ccccc1-c1nnc(-c2ccc(C)cc2)o1	?	154.8%	303.6%	16.6%
Cc1ccc(Cn2ncc3c(N4CCN(c5ccccc5C)CC4)ncnc32)cc1	?	13.1µM*	?	-6.4%
CCOC(=O)c1cc2c(=Cc3ccc(N(C)C)cc3)c3ccccc3n2[n+]1C	?	nt	nt	20µM*
CN1CCc2c(sc3c2c(=O)n(-c2ccccc2)c2nnc(SCc4ccccc4)n32)C1	?	6.57µM*	nt	-2.8%
COc1ccc(CN(C)C(=O)Cn2cnc3c(SC)nc(N)nc32)cc1OC	4.47µM*	nt	nt	0.4%
CC(C)C[C@H]1COCCS(=O)(=O)N1Cc1ccc(Cl)c(Cl)c1	2.1%	nt	nt	-5.0%
CCC(OC(=O)CC1Sc2ccccc2NC1=O)C(=O)NCC1CCCO1 (stereo not drawn)	5.9%	-10.7%	103.9%	63.6%
CCOC(=O)C1(CCOc2ccccc2)CCN(Cc2ccc(O)c(OCC)c2)CC1	?	14.7µM*	-24.5%	-7.0%
Cc1cc(C)cc(NC(=O)Cn2nnc(C(=O)NCc3ccc4c(c3)OCO4)c2N)c1	0.0%	32.0%	0.104µM*	-5.0%
CCOC(=O)c1c(/N=C/N(C)C)sc(/C=N/Nc2ccccc2)c1-c1ccccc1	?	14.7µM*	10.4µM*	3.5%
Cc1nc(-c2ccccn2)nc(SCC(=O)c2ccc(F)cc2)c1Cl	?	?	?	85.4%
CCOc1ccc(C2N(c3ccc(F)cc3)C(=O)C3CCCN32)cc1 (stereo not drawn)	3.6%	nt	4.15µM*	-7.5%
SMILES	HCV inhibitor	Pf growth 48h	Pf growth 96h	AMA1-RON2 inh
CCOc1cc(N2CCOCC2)c(OCC)cc1NC(=O)c1ccc(=O)n(Cc2ccccc2)n1	nt	4.6%	?	nt
Cn1c(CN2CCCCC2)nc2cc(NC(=O)c3ccccc3Cl)ccc21	?	?	-11.3%	17.0%
COc1ccccc1NC(=O)C(C)N(C)CC(=O)Nc1cccc2ccccc12 (stereo not drawn)	-16.4%	nt	nt	59.8%
COc1ccc2c(c1)sc(=N)n2C	-4.9%	?	3.7µM*	1.5%
CC(C)[C@@H](C(=O)NC1CCCC1)N1C(=O)N2CCc3c([nH]c4ccccc34)[C@@]2(C)C1=O	?	-46.3%	?	-15.8%
CCc1nonc1NC(=O)c1oc2ccc(C)cc2c1C	-3.8%	66.9%	?	0.3%
Cc1cc(C)c(S(=O)(=O)N2CCCC2)c(C)c1	-7.0%	3.8%	-23.3%	3.2%
COc1ccccc1-c1coc2c(CN3CCC(C)CC3)c(O)ccc2c1=O	5.7%	11.7µM*	?	28.8%
CC(=O)NC12CC3CC(C1)CC(C(=O)N1CCN(S(=O)(=O)c4ccc(C(C)C)cc4)CC1)(C3)C2	-1.1%	0.4%	11.7µM*	8.5%
Cc1ccc(NC(=S)NCc2cccn2C)cc1	-23.6%	nt	?	11.3%
CCC(=O)NCCC(c1ccco1)c1ccccc1OC (stereo not drawn)	-20.7%	?	10.4µM*	-1.8%
COc1ccc2c(c1O)-c1c(OC)c(OC)cc3c1[C@H](C2)N(C)CC3	9.6%	1.7%	37.2%	-13.7%
Cc1ccc(C(=O)N(CCCN(C)C)c2nc3ccc(Cl)cc3s2)cc1C	?	11.7µM*	?	?
COc1ccccc1OCCn1cc(/C=C(\C#N)C(=O)NCc2ccco2)c2ccccc21	-10.1%	?	-18.7%	-14.1%
CC1(c2ccncc2)Nc2ccccc2-c2nc3ccccc3n21 (stereo not drawn)	-7.2%	3.29µM*	2.62µM*	9.5%
O=C(Nc1cccc(S(=O)(=O)N2CCCC2)c1)c1ccc2c(=O)n3c(nc2c1)CCCCC3	2.82µM*	?	5.22µM*	-12.2%
CCCOC(=O)c1ccc(Oc2cn[nH]c2-c2ccc(O)cc2O)cc1	8.91µM*	?	13.1µM*	83.2%
CCCCn1c(N)c(N(CCOC)C(=O)C2CCN(S(=O)(=O)c3ccc(C)cc3C)CC2)c(=O)[nH]c1=O	-7.8%	13.1µM*	?	-21.1%
CC(=O)Oc1ccc(-c2cccc(C(=O)N(C)c3ccc(O)cc3)c2)cc1	7.6%	?	11.0%	6.9%
CCC(=O)N(C1=C(NC)C(=O)c2ccccc2C1=O)C(C)C	?	?	?	-6.7%
Cc1cccc(NC(=O)CSc2ncnc3sc(C)cc23)c1	-22.5%	14.5%	42.4%	7.4%
COc1ccc(/C=C/C(=O)c2c(O)cc(C)oc2=O)c(OC)c1	11.2µM*	116.5%	21.3%	13.3%
Cc1ccccc1-n1nc(C(=O)c2cccs2)cc(-c2nc3ccccc3[nH]2)c1=N	10µM*	3.7µM*	?	33.6%
Cc1c(C#N)c(N=CN(C)C)c(C(=O)c2ccc(Br)cc2)n1-c1ccc(Cl)cc1	-7.8%	nt	4.7%	-4.8%
CCOC(=O)C1(c2ccccc2)CCN(CCC(=O)Nc2ccc(OC)cc2)CC1	nt	nt	nt	5.3%
COc1ccc(C2=NOC(C(=O)NCCN3CCOCC3)C2)cc1 (stereo not drawn)	18.0%	?	27.3%	-1.0%
